Consider 40 compounds from PubChem BioAssay AID382 (SGCOxCompounds, 2006).

In this experiment the target is Dual specificity protein kinase CLK1 (Homo sapiens) (UniProt P49759). The experiment is described as follows: ligand-induced CLK1 melting temperature shift – biophysical, recombinant human kinase, DSF (AID 382). As to conditions: Recombinant CLK1, thermal shift (DSF), buffer 10 mM HEPES, stronger effect = higher value.
[1] abbreviates: at 10 µM, protein 2 µM, pH 7.5, NaCl 150 mM, with 50 mM Arg/Glu.
The mark [2] stands for this setting: at 10 µM, protein 2 µM, pH 7.5, NaCl 150 mM, with 50 µM L-Arg/L-Glu (1:1).
[3] abbreviates: at 10 µM, protein 2 µM, NaCl 150 mM.
The mark [4] stands for this setting: at 10 µM, protein 2 µM, NaCl 150 mM, with 50 mM Arg/Glu.
Setting [5] is: at 10 µM, protein 1.7 µM, pH 7.5, NaCl 150 mM, with 50 µM L-Arg/L-Glu (1:1).
The mark [6] stands for this setting: at 10 µM, protein 2 µM, pH 7.5, NaCl 150 mM.

Active and inactive are the calls of the source. The rule behind the calls is not given here.

Dual specificity protein kinase CLK1 (Homo sapiens), sequence (P49759 whole entry, looked up): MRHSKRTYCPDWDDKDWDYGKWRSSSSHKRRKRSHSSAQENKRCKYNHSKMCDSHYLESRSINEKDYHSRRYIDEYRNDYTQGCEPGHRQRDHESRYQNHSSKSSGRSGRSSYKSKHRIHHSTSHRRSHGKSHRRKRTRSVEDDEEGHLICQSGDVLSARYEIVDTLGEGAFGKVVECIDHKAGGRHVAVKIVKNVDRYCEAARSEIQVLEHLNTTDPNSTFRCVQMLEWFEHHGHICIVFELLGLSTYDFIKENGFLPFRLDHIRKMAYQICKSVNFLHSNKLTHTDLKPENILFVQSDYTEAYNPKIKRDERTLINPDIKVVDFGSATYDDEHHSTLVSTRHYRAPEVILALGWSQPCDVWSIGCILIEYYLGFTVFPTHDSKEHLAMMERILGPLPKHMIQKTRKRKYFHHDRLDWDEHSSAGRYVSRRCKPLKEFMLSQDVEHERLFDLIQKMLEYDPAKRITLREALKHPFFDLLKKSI

For `CCOC(=O)c1c(C)[nH]c(/C=C2\C(=O)Nc3ccccc32)c1C`, the Tm shift (at 10 µM, protein 2 µM) was 8.66 Celsius (active).
Consider `CC(C)(C)c1nc2c3cc[nH]c(=O)c3c3cc(F)ccc3c2[nH]1`, for which the Tm shift under setting [1] was 3.6 Celsius (active).
`CC(O)(O)C1(O)C[C@@H]2O[C@@]1(C)n1c3ccccc3c3c4c(c5c6ccccc6n2c5c31)C(=O)NC4` (stereo partly specified): the Tm shift under setting [1] is 5.1 Celsius (active).
For `COCCNc1ccc2ncc(-c3cccc(C(N)=O)c3)n2n1`, under setting [2], the Tm shift is 3.9 Celsius (active).
On to `O=c1cc(-c2ccccc2)oc2cc(O)c(O)c(O)c12`, for which, under setting [3], the Tm shift was 4.05 Celsius (active).
As to `Clc1cccc(Nc2ccn3ncc(-c4ccc5c(c4)OCO5)c3n2)c1`, the Tm shift under setting [4] is 6.85 Celsius (active).
For the compound `N#Cc1ccc(-c2cnc3ccc(NC4CCOCC4)nn23)cc1`, the Tm shift under setting [2] was 7.2 Celsius (active).
Consider `Nc1nc(Nc2ccc(F)cc2)sc1C(=O)c1ccccc1`, for which the Tm shift under setting [5] was 3.3 Celsius (active).
On to `O=c1cc(-c2ccc(O)c(O)c2)oc2cc(O)cc(O)c12`, for which the Tm shift under setting [3] was 5.77 Celsius (active).
On to `CC(C)[C@@H](CO)Nc1ccc2ncc(-c3cccc(Cl)c3)n2n1`, for which, under setting [2], the Tm shift was 3.9 Celsius (active).
Same read-out and setting: the figure for `CC(=O)Nc1cccc(-c2cnc3ccc(N[C@H](CO)C(C)C)nn23)c1` is 7.4 Celsius (active).
For the compound `CC(C)c1ccc(Nc2ccn3ncc(-c4ccsc4)c3n2)cc1`, the Tm shift under setting [6] is 4.63 Celsius (active).
Consider `O=c1c(O)c(-c2cc(O)c(O)c(O)c2)oc2cc(O)cc(O)c12`, for which the Tm shift under setting [3] is 6.89 Celsius (active).
Regarding `CCC(CO)Nc1ccc2ncc(-c3ccc(C(=O)O)cc3)n2n1` (stereo unspecified), under setting [2], the Tm shift was 4.8 Celsius (active).
Regarding `NC(=O)c1ccc(-c2nc(-c3ccc4c(c3)OCCO4)c(-c3ccccn3)[nH]2)cc1`, the Tm shift under setting [1] is 6.3 Celsius (active).
For `CCC(CO)Nc1ccc2ncc(-c3ccc(O)cc3)n2n1` (stereo unspecified), under setting [4], the Tm shift is 7.54 Celsius (active).
As to `CC(C)[C@@H](CO)Nc1ccc2ncc(-c3cccc(F)c3)n2n1`, the Tm shift under setting [2] is 3.9 Celsius (active).
With `Nc1ncc(-c2ccncc2)nc1NC1CCCCC1`, the Tm shift under setting [6] was 3.7 Celsius (active).
For the compound `Clc1ccc(-c2cnn3ccc(NCc4cccnc4)nc23)cc1`, the Tm shift under setting [6] is 4.33 Celsius (active).
In the case of `CCC(CO)Nc1ccc2ncc(-c3cccc(C(C)=O)c3)n2n1` (stereo unspecified), the Tm shift under setting [2] is 6.1 Celsius (active).
Take `COc1cc(O)c2c(c1)oc(=O)c1c3cc(O)c(O)cc3oc21`: the Tm shift under setting [3] is 3.2 Celsius (active).
On to `CCC(CO)Nc1ccc2ncc(-c3ccc(F)c(Cl)c3)n2n1` (stereo unspecified), for which the Tm shift under setting [4] is 5.64 Celsius (active).
As for `CCC(CO)Nc1ccc2ncc(-c3ccc(OC)nc3)n2n1` (stereo unspecified), under setting [2], the Tm shift is 4.5 Celsius (active).
Regarding `CC(C)C(CO)Nc1nc(Nc2cccc(Cl)c2)c2ncn(C(C)C)c2n1` (stereo unspecified), the Tm shift under setting [3] is 6.23 Celsius (active).
Same read-out and setting: the figure for `O=c1c(-c2ccc(O)cc2)coc2cc(O)cc(O)c12` is 3.77 Celsius (active).
For the compound `Nc1ccc(-c2cnn3ccc(Nc4cccc(Cl)c4)nc23)cc1`, under setting [2], the Tm shift was 5.8 Celsius (active).
As for `CCC(CO)Nc1ccc2ncc(-c3cccc(CO)c3)n2n1` (stereo unspecified), the Tm shift under setting [2] is 5.3 Celsius (active).
Consider `Oc1cccc(-c2cnc3ccc(NC4CCOCC4)nn23)c1`, for which the Tm shift under setting [2] is 5.1 Celsius (active).
The same measure, in the same setting: under `OCC1=C(O)C(O)[C@@H](N2CNc3cc(Cl)c(Cl)cc32)O1` (stereo partly specified) stands 3.1 Celsius (active).
Consider `O=C1NC(=O)C(c2c[nH]c3ccccc23)=C1c1c[nH]c2ccccc12`, for which, under setting [3], the Tm shift was 4.13 Celsius (active).
In the case of `Nc1nc(Nc2cccc(Cl)c2)sc1C(=O)c1ccc(F)cc1`, the Tm shift under setting [5] is 4 Celsius (active).
With `CC(=O)c1cccc(-c2cnc3ccc(N[C@H](CO)C(C)C)nn23)c1`, the Tm shift under setting [2] was 6.7 Celsius (active).
Consider `O=C(c1ccc(Nc2nccc(-c3cc4ccccc4s3)n2)cc1)N1CCC(N2CCCC2)CC1`, for which, under setting [2], the Tm shift was 6.1 Celsius (active).
Take `NC1=N/C(=C2\CCNC(=O)c3[nH]ccc32)C(=O)N1`: the Tm shift under setting [2] was 6 Celsius (active).
Consider `O=Nc1c(-c2c(O)[nH]c3ccc(S(O)(O)O)cc23)[nH]c2ccccc12`, for which, under setting [3], the Tm shift is 3.64 Celsius (active).
For `O=C1C(=O)C(c2cccc(O)c2)Oc2ccccc21` (stereo unspecified), under setting [3], the Tm shift was 3.88 Celsius (active).
With `O=C1C(=O)C(c2cc(O)c(O)c(O)c2)Oc2cc(O)cc(O)c21` (stereo unspecified), the Tm shift under setting [3] was 6.4 Celsius (active).
`Clc1ccc(-c2cnc3ccc(NC4CCOCC4)nn23)cc1`: under setting [2], the Tm shift was 5.7 Celsius (active).
For `COc1ccc(Nc2nc(N)c(C(=O)c3ccc(Cl)cc3)s2)cc1`, the Tm shift under setting [5] is 4.4 Celsius (active).
With `CC(=O)c1cccc(-c2cnc3ccc(NCC4CC4)nn23)c1`, the Tm shift runs as follows: under setting [4], 5.75 Celsius (active); (measured here: replicate experiment 2, at 10 µM, run 2, protein 2 µM, NaCl 150 mM, with 50 mM Arg/Glu) 6.01 Celsius.
